# Results as given in PubChem BioAssay (Tox21).
# Values joined by “and” are separate entries in the source; they are usually repeats but may differ in a detail not shown here. Equal entries are not always repeated. A number with no mark means an inactive call. Results filed as inconclusive are left out. Where a call stands in place of a potency, no number is given. Active and inactive are the calls of the source. Unless noted, calls come from the whole dose curve; as a rule, active = well fitted curve in the direction sought with a large enough effect in the repeat runs; inconclusive = weak or mixed curves; inactive = no such curve, though single readings can be large; an effect the other way counts as inactive or inconclusive.
# Assays:
# [1] = Human pregnane X receptor (PXR) small molecule agonists, qHTS cell viability counter screen (AID 1346977); note: nearly all actives have a fitted effect of over 50% in size
# Summary of the method: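 Measures live-cell protease fluorescence (CellTiter-Fluor) in PXR-Luc HepG2 cells treated 24hr with compounds at 37C. Cells had 5hr to attach before pin transfer of DMSO solutions.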
# [2] = Caspase-3/7 induction in HepG2 cells by small molecules, qHTS assay (AID 1346978); note: nearly all actives have a fitted effect of over 15% in size
# Summary of the method: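 Wild-type HepG2 cells, 2,000/well, settled 5 hr at 37 C and 5% CO2, then compound-treated for 17 hr; caspase-3/7 activity read by luminescent Caspase-Glo 3/7 after 30 min at room temperature.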
# [3] = Caspase-3/7 induction in CHO-K1 cells by small molecules, qHTS cell viability counter screen (AID 1346979); note: nearly all actives have a fitted effect of over 35% in size; note: potency is the fitted concentration of half-maximal effect
# Summary of the method: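 In the same wells as the caspase read, viability of compound-treated wild-type CHO-K1 cells was assessed using CellTiter-Fluor, added after 16hr at 37C and measured by fluorescence following 1hr further incubation.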
# [4] = Caspase-3/7 induction in CHO-K1 cells by small molecules, qHTS assay (AID 1346980); note: nearly all actives have a fitted effect of over 15% in size
# Summary of the method: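 Wild-type CHO-K1 cells exposed to compounds for 17hr at 37 C, 5% CO2. Caspase-3/7 activity then measured by Caspase-Glo 3/7 luminescence after 30min at room temperature.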
# [5] = Caspase-3/7 induction in HepG2 cells by small molecules, qHTS cell viability counter screen (AID 1346981); note: series mostly up to about 92 µM; nearly all actives have a fitted effect of over 30% in size
# Summary of the method: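 Cell viability is measured as a cytotoxicity counter screen alongside the Caspase-Glo 3/7 readout in identical wells. Wild-type HepG2 cells are treated with test compounds for 16 hr at 37 C before CellTiter-Fluor addition and a 1-hr incubation.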
# [6] = molecular target: Acetylcholinesterase (Homo sapiens) (UniProt P22303); test: Acetylcholinesterase (AChE) small molecule antagonists: colormetric cell-based qHTS assay (AID 1347395; calls by dose curve; note: nearly all actives have a fitted effect of over 30% in size)
# Summary of the method: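 Endogenous AChE of human neuroblastoma SH-SY5Y cells was measured with an Ellman-type DTNB/acetylthiocholine mix. Compound pretreatment lasted 30 min at 37 C; substrate reaction ran 90 min at 37 C.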
# [7] = molecular target: Acetylcholinesterase (Homo sapiens) (UniProt P22303); test: Acetylcholinesterase (AChE) small molecule antagonists: enzyme-based qHTS assay (AID 1347397; calls by dose curve; note: nearly all actives have a fitted effect of over 55% in size); conditions: Potency: AChE enzyme activity inhibition
# Summary of the method: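 Colorimetric DTNB read-out of thiocholine released from acetylthiocholine by recombinant human AChE (50 mU/mL as dispensed). Compounds were preincubated 30 min at RT before substrate/DTNB addition, with a 10 min RT reaction.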
# [8] = molecular target: Acetylcholinesterase (Homo sapiens) (UniProt P22303); test: Acetylcholinesterase (AChE) small molecule antagonists: enzyme-based qHTS assay with human liver microsomes (AID 1347399; calls by dose curve; note: nearly all actives have a fitted effect of over 60% in size); conditions: Potency: qHTS inhibition
# Summary of the method: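 Recombinant human AChE (50 mU/mL in the enzyme mix) and human liver microsomes (0.25 mg/mL final) were preincubated with compound and NADPH (0.25 mg/mL final) for 30 min at 37 C. Acetylthiocholine/DTNB was then added; thiocholine was read colorimetrically after 10 min at room temperature.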
# [9] = molecular target: Cytochrome P450 2D6 (Homo sapiens) (UniProt P10635); test: Cytochrome P450 Family 2 Subfamily D Member 6 (CYP2D6) small molecule antagonists: luciferase reporter qHTS assay (AID 1671196); note: nearly all actives have a fitted effect of over 50% in size; note: potency is the fitted concentration of half-maximal effect
# Summary of the method: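 Enzyme and proluciferin substrate were first combined with test chemical for 10 min at room temperature. Adding NADPH regeneration solution started a 1 h reaction, stopped with luciferin detection reagent and read by luminescence 20 min later.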
# [10] = molecular target: Cytochrome P450 2C19 (Homo sapiens) (UniProt P33261); test: Cytochrome P450 Family 2 Subfamily C Member 19 (CYP2C19) small molecule antagonists: luciferase reporter qHTS assay (AID 1671197); note: nearly all actives have a fitted effect of over 65% in size; note: potency is the fitted concentration of half-maximal effect
# Summary of the method: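 Light output is proportional to CYP2C19 activity: proluciferin substrate is converted to luciferin, then detected by a luciferin detection reagent that also stops the 1 h, 37C NADPH-driven reaction. Ketoconazole serves as positive control.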
# [11] = molecular target: Cytochrome P450 2C9 (Homo sapiens) (UniProt P11712); test: Cytochrome P450 Family 2 Subfamily C Member 9 (CYP2C9) small molecule antagonists: luciferase reporter qHTS assay (AID 1671198); note: nearly all actives have a fitted effect of over 50% in size; note: potency is the fitted concentration of half-maximal effect
# Summary of the method: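 P450-Glo proluciferin substrate with CYP2C9 enzyme; 10 min RT preincubation, then NADPH regeneration 1 h at 37C; luciferin detection reagent 20 min RT, luminescence in relative luminescence units.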
# [12] = molecular target: Voltage-gated inwardly rectifying potassium channel KCNH2 (Homo sapiens) (UniProt Q12809); test: Human Ether-a-go-go-Related Gene (hERG) channel small molecule antagonists: fluorescence cell-based qHTS assay (AID 1671200);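 note: hERG-expressing U2OS cells given a thallium stimulus after FluxOR II dye loading; series mostly up to about 77 µM; nearly all actives have a fitted effect of over 50% in size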
# Summary of the method: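 Quantitative HTS in hERG-U2OS cells: thallium entry through the channel reports activity, read as continuous 480/540 nm fluorescence over 2 min after stimulus addition.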
# [13] = molecular target: Cytochrome P450 3A4 (Homo sapiens) (UniProt P08684); test: Cytochrome P450 Family 3 Subfamily A Member 4 (CYP3A4) small molecule antagonists: luciferase reporter qHTS assay (AID 1671201)
# Summary of the method: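 Inhibition of CYP3A4 is measured as loss of light: the enzyme converts a proluciferin substrate to luciferin, detected luminescently. Reaction ran 1 h at room temperature with NADPH regeneration after a 10 min compound preincubation.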
# [14] = molecular target: Acetylcholinesterase (Homo sapiens) (UniProt P22303); test: Acetylcholinesterase (AChE) small molecule antagonists: fluorescence cell-based qHTS assay (AID 1347398; calls by dose curve; note: nearly all actives have a fitted effect of over 50% in size); conditions: Potency: AChE activity
# Summary of the method: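 SH-SY5Y, 2,000 cells/well, attached overnight; cmpd 30 min 37 C; acetylthiocholine/Thiolite Green cocktail 40 min RT; fluorescence Ex/Em 490/520 nm.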
# [15] = molecular target: Cytochrome P450 1A2 (Homo sapiens) (UniProt P05177); test: Cytochrome P450 Family 1 Subfamily A Member 2 (CYP1A2) small molecule antagonists: luciferase reporter qHTS assay (AID 1671199); note: nearly all actives have a fitted effect of over 50% in size; note: potency is the fitted concentration of half-maximal effect
# Summary of the method: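 Compounds were incubated with CYP1A2 and a luminogenic proluciferin substrate for 10 min at room temperature before the reaction was started with NADPH regeneration solution. After 1 h, detection reagent was added and light output, proportional to CYP activity, was recorded.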
# [16] = molecular target: Nuclear receptor subfamily 1 group I member 2 (Rattus norvegicus) (UniProt Q9R1A7); test: Rat pregnane X receptor (rPXR) activation by small molecules, qHTS assay (AID 1346983); conditions: rPXR luciferase reporter cells, One-Glo luminescence, 24 h; max activation: active compounds read high; note: nearly all actives have a fitted effect of over 20% in size
# Summary of the method: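 Cell-based rPXR activation assay: rPXR cells, 2,000 per well, rested 5hr at 37 C, then exposed to compounds in DMSO for 24 hr at 37 C. Luciferase activity read by One-Glo luminescence after 30 min at room temperature.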
# [17] = molecular target: Nuclear receptor subfamily 1 group I member 2 (Homo sapiens) (UniProt O75469); test: Human pregnane X receptor (PXR) small molecule agonists, qHTS assay (AID 1346982); note: nearly all actives have a fitted effect of over 35% in size; note: potency is the fitted concentration of half-maximal effect
# Summary of the method: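 Cells: HepG2 stably carrying PXR-Luc. Medium held 5% charcoal-stripped FBS. Compounds in DMSO added after 5 hr plating, incubated 24 hr, then luminescence quantified with ONE-Glo.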
# Chain of Voltage-gated inwardly rectifying potassium channel KCNH2 (Homo sapiens) (Q12809 whole entry, looked up): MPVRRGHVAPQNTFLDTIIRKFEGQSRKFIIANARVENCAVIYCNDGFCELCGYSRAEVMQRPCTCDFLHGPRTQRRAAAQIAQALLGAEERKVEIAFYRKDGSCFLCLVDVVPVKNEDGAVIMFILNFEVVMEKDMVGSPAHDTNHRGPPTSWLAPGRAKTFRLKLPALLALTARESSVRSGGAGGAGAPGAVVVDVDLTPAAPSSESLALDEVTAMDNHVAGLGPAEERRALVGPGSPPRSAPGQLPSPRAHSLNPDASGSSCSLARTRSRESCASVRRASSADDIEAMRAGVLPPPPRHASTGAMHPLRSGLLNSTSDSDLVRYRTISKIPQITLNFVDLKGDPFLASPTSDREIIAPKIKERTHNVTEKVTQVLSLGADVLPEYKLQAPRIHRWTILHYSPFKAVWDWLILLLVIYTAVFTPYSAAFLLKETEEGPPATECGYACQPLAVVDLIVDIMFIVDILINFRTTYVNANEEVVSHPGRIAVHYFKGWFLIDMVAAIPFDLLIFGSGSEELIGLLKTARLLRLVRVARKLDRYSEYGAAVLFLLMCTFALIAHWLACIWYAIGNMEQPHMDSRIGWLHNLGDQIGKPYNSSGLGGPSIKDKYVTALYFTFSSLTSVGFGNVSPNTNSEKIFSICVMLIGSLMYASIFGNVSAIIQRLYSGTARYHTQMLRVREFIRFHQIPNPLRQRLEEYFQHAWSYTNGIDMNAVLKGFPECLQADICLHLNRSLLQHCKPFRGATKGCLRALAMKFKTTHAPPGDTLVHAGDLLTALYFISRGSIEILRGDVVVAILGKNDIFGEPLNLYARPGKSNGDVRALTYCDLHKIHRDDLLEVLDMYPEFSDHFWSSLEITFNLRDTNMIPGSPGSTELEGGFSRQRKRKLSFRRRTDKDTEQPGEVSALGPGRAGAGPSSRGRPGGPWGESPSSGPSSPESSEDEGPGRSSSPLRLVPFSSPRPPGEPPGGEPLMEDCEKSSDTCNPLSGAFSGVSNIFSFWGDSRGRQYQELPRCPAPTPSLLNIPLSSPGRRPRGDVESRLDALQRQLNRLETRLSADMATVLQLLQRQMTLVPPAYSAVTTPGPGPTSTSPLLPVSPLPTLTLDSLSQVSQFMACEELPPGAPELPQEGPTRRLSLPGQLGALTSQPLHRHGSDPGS
# Chain of Cytochrome P450 2C9 (Homo sapiens) (P11712 whole entry, looked up): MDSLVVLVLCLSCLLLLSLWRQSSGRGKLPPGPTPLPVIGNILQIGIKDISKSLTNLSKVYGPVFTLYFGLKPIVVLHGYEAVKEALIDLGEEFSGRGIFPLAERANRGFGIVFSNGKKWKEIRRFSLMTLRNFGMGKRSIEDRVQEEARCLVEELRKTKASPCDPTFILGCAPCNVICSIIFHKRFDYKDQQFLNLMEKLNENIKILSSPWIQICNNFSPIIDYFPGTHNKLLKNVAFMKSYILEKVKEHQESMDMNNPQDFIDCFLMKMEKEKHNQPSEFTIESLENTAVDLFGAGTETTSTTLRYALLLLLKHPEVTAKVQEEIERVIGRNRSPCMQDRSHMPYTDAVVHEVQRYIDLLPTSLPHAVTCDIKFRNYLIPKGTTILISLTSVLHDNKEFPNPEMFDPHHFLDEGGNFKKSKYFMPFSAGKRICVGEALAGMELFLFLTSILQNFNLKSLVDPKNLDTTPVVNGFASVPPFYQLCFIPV
# Chain of Cytochrome P450 1A2 (Homo sapiens) (P05177 whole entry, looked up): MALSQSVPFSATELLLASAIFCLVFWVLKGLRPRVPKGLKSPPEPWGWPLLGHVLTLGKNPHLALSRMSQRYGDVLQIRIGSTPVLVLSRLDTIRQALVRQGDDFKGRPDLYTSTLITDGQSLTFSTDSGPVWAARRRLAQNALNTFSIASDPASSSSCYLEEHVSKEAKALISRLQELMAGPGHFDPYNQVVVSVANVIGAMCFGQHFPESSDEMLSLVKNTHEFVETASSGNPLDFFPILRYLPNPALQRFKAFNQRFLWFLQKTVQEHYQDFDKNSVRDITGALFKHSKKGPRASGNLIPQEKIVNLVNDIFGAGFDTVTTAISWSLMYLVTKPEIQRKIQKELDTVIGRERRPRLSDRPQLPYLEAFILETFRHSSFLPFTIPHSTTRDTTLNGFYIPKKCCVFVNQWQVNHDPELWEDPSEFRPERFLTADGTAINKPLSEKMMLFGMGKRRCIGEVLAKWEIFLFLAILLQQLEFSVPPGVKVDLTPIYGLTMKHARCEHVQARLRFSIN
# Chain of Cytochrome P450 2C19 (Homo sapiens) (P33261 whole entry, looked up): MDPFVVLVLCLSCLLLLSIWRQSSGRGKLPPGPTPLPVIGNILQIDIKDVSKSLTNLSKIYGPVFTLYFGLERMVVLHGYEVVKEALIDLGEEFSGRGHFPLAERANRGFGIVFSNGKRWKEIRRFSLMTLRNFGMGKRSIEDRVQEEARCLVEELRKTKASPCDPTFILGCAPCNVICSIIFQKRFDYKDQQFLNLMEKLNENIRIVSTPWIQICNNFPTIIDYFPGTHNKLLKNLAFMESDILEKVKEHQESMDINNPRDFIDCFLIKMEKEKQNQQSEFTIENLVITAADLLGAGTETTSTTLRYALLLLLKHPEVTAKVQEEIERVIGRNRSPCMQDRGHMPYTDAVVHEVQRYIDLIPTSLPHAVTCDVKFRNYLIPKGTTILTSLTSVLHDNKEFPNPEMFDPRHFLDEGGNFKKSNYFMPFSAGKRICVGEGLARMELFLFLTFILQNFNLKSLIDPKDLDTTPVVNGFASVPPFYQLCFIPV
# Chain of Cytochrome P450 3A4 (Homo sapiens) (P08684 whole entry, looked up): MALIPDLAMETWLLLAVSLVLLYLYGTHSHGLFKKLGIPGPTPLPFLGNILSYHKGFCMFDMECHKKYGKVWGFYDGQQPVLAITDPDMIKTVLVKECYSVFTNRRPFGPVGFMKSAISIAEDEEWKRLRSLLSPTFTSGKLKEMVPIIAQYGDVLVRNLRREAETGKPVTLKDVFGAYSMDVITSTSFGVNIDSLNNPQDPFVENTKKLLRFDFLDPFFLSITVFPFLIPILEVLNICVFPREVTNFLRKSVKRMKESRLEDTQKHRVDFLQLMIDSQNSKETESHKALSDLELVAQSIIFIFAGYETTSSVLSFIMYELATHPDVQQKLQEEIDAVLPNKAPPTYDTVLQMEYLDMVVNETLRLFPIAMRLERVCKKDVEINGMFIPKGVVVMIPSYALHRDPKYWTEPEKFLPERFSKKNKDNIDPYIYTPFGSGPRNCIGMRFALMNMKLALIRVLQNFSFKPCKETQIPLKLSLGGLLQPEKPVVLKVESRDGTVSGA
# Chain of Acetylcholinesterase (Homo sapiens) (P22303 whole entry, looked up): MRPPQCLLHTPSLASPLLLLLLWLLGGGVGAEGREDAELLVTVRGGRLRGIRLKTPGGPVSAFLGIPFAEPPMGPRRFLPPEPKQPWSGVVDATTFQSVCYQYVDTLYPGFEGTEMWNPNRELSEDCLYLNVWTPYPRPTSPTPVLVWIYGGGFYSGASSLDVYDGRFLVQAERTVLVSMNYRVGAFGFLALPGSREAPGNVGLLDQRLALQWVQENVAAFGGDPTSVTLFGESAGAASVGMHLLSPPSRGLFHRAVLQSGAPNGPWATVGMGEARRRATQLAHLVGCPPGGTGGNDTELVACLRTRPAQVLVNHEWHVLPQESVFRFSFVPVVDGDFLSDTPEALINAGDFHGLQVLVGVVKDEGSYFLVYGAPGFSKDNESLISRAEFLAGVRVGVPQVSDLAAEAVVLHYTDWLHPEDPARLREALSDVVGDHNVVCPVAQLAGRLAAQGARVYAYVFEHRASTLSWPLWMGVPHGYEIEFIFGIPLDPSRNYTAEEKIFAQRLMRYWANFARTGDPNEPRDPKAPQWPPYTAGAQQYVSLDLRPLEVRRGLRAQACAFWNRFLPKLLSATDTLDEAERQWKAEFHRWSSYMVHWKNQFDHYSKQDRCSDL
# Chain of Cytochrome P450 2D6 (Homo sapiens) (P10635 whole entry, looked up): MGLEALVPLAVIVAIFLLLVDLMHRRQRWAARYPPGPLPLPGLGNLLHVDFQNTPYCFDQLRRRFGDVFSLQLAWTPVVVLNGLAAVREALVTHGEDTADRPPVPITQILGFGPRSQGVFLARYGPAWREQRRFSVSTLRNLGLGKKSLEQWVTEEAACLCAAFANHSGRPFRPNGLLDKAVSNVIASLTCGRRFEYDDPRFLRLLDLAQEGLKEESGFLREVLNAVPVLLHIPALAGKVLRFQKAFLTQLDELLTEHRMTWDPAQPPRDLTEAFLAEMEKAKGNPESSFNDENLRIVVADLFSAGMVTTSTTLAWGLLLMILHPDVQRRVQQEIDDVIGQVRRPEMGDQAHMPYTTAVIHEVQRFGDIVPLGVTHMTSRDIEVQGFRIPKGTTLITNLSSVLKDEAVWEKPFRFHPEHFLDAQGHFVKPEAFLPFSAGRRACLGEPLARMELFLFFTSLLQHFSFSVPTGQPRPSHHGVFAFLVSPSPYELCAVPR
# Chain of Nuclear receptor subfamily 1 group I member 2 (Homo sapiens) (O75469 whole entry, looked up): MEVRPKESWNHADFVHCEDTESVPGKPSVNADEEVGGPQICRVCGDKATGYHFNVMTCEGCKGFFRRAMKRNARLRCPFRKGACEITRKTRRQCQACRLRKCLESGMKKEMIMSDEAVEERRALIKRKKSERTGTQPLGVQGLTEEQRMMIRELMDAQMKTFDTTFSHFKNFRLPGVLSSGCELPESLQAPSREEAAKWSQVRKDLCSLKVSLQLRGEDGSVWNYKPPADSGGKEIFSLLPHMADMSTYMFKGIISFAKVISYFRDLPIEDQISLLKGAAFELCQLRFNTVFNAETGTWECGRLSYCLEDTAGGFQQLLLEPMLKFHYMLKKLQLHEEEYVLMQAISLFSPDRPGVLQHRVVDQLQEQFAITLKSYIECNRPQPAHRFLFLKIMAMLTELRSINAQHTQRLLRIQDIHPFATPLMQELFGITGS
Structure (SMILES),Potency [1],Potency [2],Potency [3],Potency [4],Potency [5],Potency [6],Potency [7],Potency [8],Potency [9],Potency [10],Potency [11],Potency [12],Potency [13],Potency [14],Potency [15],max activation [16] [%],Potency [17]
Nc1nc(=S)[nH][nH]1,inactive,inactive,inactive,inactive,inactive,inactive,inactive,inactive,44.8 µM (active),25.2 µM (active),31.7 µM (active),inactive,inactive,,,,
O=C(CBr)Nc1ccc(Cl)cc1C(=O)c1ccccc1F,inactive,inactive,inactive,inactive,inactive,inactive,inactive,inactive,inactive,1.95 µM (active),,inactive,,inactive,13.8 µM (active),,
O=C1C(Cl)C(CCl)CN1c1cccc(C(F)(F)F)c1 (stereo unspecified),inactive,inactive,inactive,inactive,inactive,inactive,,inactive,,8.94 µM (active),inactive,,inactive,,1 µM (active),,
C=COC(C)=O,inactive,inactive,inactive,inactive,inactive,inactive,inactive,inactive,,inactive,inactive,inactive,inactive,inactive,41.3 µM (active),,
COc1c(C(C)(C)C)cc([N+](=O)[O-])c(C)c1[N+](=O)[O-],inactive,inactive,inactive,inactive,inactive,,inactive,inactive,,28.1 µM (active),,,,,1.77 µM (active),,
CC(C)N(CCC(C(N)=O)(c1ccccc1)c1ccccn1)C(C)C (stereo unspecified),inactive,inactive,inactive,inactive,inactive,,,inactive,,,,,,inactive,,-7.32,
[CH3][Sn]([CH3])([Cl])[Cl],inactive,inactive,31.1 µM (active) and 54.5 µM (active),inactive,inactive,,inactive,inactive,inactive,inactive,inactive,inactive,inactive,inactive,inactive,,
CCOc1ccc(C(C)(C)COCc2cccc(Oc3ccccc3)c2)cc1,inactive,inactive,inactive,inactive,inactive,inactive,inactive,inactive,35.6 µM (active),17.8 µM (active),6.33 µM (active),inactive,inactive,inactive,,,
O=C(O)c1ccccc1C(=O)Nc1cccc2ccccc12,inactive,inactive,inactive,inactive,inactive,inactive,inactive,inactive,31.7 µM (active),15.9 µM (active),17.8 µM (active),inactive,,inactive,12.6 µM (active),,
CC(C)(Cl)[N+](=O)[O-],inactive,inactive,inactive,inactive,inactive,inactive,inactive,inactive,inactive,89.8 µM (active),,inactive,,inactive,,,
c1ccoc1,inactive,inactive,inactive,inactive,inactive,inactive,,inactive,inactive,inactive,inactive,inactive,inactive,inactive,inactive,,
CC1(C)[C@H](C=C(Cl)Cl)[C@@H]1C(=O)O[C@@H](C#N)c1cccc(Oc2ccccc2)c1,inactive,inactive,inactive,inactive,inactive,,inactive,inactive,,7.96 µM (active),3.56 µM (active),inactive,inactive,,inactive,,4.33 µM (active)
CCOC(=O)C(Cl)C(C)=O (stereo unspecified),inactive,inactive,inactive,inactive,inactive,,inactive,inactive,inactive,,inactive,inactive,,,inactive,,inactive
